Bioassay records (PubChem)
LmPK act: activators of Leishmania mexicana pyruvate kinase | activity change, negative = inhibition, % at 57.5 µM | Q27686 | 290,000 tested, under 10 active | purified LmPK, Kinase-Glo ATP luminescence, 1 h; calls by dose curve
Target sequence (Q27686 whole entry, looked up): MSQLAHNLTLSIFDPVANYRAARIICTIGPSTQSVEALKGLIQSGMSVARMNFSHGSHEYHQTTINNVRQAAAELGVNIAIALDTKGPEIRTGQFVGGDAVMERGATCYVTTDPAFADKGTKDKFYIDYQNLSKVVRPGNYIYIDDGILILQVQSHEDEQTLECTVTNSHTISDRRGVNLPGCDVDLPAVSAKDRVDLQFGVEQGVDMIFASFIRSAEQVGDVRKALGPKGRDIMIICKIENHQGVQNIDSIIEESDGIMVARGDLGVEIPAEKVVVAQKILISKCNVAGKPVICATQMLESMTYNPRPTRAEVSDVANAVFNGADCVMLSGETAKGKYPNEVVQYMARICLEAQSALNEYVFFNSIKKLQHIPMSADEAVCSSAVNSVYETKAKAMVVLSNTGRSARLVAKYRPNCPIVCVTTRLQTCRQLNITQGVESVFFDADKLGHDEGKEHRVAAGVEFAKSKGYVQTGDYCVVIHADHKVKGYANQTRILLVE
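Purified L. mexicana pyruvate kinase (0.1 nM) with 0.5 mM PEP and 0.1 mM ADP in pH 7.2 imidazole buffer, 1 h at RT. ATP formed measured by Kinase-Glo luminescence; normalized to uninhibited and no-enzyme wells.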
Active calls of the source: *. The list is a sample of the results.

SMILES	LmPK act
CC(=O)NC(CSC(CC(=O)c1ccco1)c1ccc(C)cc1)C(=O)O (configuration not stated)	-44
O=C1NN(c2ccccc2)C(=O)/C1=C\c1ccc(-c2cc([N+](=O)[O-])ccc2O)o1	-61
CC(C)(C)c1cc(-c2n[nH]c(=S)n2-c2ccc(Cl)cc2)n[nH]1	-77
N/C(=N\OC(=O)c1ccc(Cl)cc1)c1[nH]ncc1Br	-102
CC(c1ccccc1)n1c(-c2ccc(Cl)cc2)n[nH]c1=S (configuration not stated)	-55
Cn1cc(Cl)c(-c2n[nH]c(=S)n2C2CCCCC2)n1	-69
Cc1ccccc1OCC(=O)NC1=NCCS1	-50
CCCNC(=O)Cn1sc2nc(C)cc(C)c2c1=O	-35
CC(c1ccc(F)cc1)n1c(-c2cccs2)n[nH]c1=S (configuration not stated)	-31
O=C(CBr)c1ccc([N+](=O)[O-])c(CS(=O)(=O)c2ccc(Cl)cc2)c1	2
C=CCN1C(=O)/C(=c2\sc3nc(=O)c(Cc4ccc(OC)c(OC)c4)nn3c2=O)c2ccccc21	-44
COc1cccc(C(=O)O/N=C(\C)c2cnccn2)c1	-48
CSc1ccc(/C=N/NC(=O)c2sccc2C)cc1	-52
CCn1c(=O)c2c(n3c(=S)[nH]nc13)-c1ccccc1CC21CCCCC1	-61
Cc1ccc(C(=O)Nc2cc3ccccc3oc2=O)cc1	-80
Cc1ccccc1C(=O)Nc1ccc2c(c1)OCO2	-44
COc1ccc2c(=O)c(-c3ccc4c(c3)OCO4)coc2c1	-33
O=C1CSC(=S)N1N1C(=O)c2cccc([N+](=O)[O-])c2C1=O	-32
COc1ccc(OC)c(S(=O)(=O)ON2C(=O)c3ccccc3C2=O)c1	-59
Cn1c(-c2sc3ccccc3c2Cl)n[nH]c1=S	-30
CC(C)Cn1c(C23CC4CC(CC(C4)C2)C3)n[nH]c1=S	-64
CCc1cc(-c2n[nH]c(=S)n2Cc2ccccc2)cs1	-90
CC1=C/C(=C(\c2cc(C)c(O)c(Br)c2)c2ccccc2S(=O)(=O)O)C=C(Br)C1=O	-93
Cn1c2c(c(=O)[nH]c1=O)C(c1cccc(O)c1)C1=C(N2)c2ccccc2C1=O (configuration not stated)	-39
N#Cc1c(Cl)nsc1NN	-41
SMILES	LmPK act
COc1ccc(/C=N/Nc2ncccc2[N+](=O)[O-])c(OC)c1	-68
Cc1csc(NC(=O)c2cn3ccccc3n2)n1	-91
CCCc1nc2ccccc2c(=O)n1/N=C/c1c(C)[nH]n(-c2ccc(C)cc2)c1=O	-47
Cc1ccsc1C(=O)Nc1ccc2c(c1)OCCO2	-84
CCc1ccc(C(=O)COC(=O)c2ccccc2OC)cc1	-31
Cc1nc2cc(NC(=O)Nc3ccccc3Cl)ccc2n1C	-41
CCCCNC(=O)COC(=O)CCC(=O)c1ccc(Cl)cc1	-32
CC1CCN(c2ccc(-c3cccs3)nn2)CC1	-38
Cc1cccc2nc(COc3ccc(-c4ccccc4)cc3)cn12	-73
CSc1nc(N)n2nc(-c3ccccc3)cc2n1	-79
COc1ccc(C(=O)Nc2cccc(C)c2)cc1	-69
Oc1ccc(N2CCN(Cc3cc4c(cc3Br)OCCO4)CC2)cc1	-42
c1ccc(-c2ncc(-c3ccn[nH]3)s2)cc1	-42
O=C(Nc1ccc(-c2nc3cccnc3s2)cc1)C1CCCO1 (configuration not stated)	-82
CCCCn1c(-c2ccc([N+](=O)[O-])cc2)n[nH]c1=S	-57
CCN(CC)c1ccc(/C=C/C(=O)C2C(=O)C=C(C)OC2=O)cc1 (configuration not stated)	-40
CCCCn1c(CCn2nc(C)c(Br)c2C)n[nH]c1=S	-66
COc1cc(N=Nc2cccc(S(N)(=O)=O)c2)c2ccccc2c1N	-45
O=C(c1ccccc1)c1cc(Cl)ccc1N1C(=O)C=CC1=O	-50
CC(C)C(c1nnnn1Cc1ccc(F)cc1)N1CCN(c2ccc(O)cc2)CC1 (configuration not stated)	-42
O=C(/C=C/c1ccc(Br)cc1)NC(=S)N1CCOCC1	-33
CCc1ccc(C(=O)COC(=O)c2n[nH]c3ccccc23)cc1	-45
Fc1ccc(-c2c[nH]c(=S)n2Cc2ccccc2)cc1	-79
Cc1cccnc1NC(=O)c1cc2ccccc2oc1=O	-53
Cc1ccccc1C(=O)N/N=C1\SCC(=O)N1Cc1ccco1	-45
SMILES	LmPK act
O=c1c2c(-c3ccccc3)csc2nc2c3ccccc3c(NCCN3CCOCC3)nn12	-32
CNc1nnc(-c2ccc(N(C)C)cc2)s1	-41
Fc1ccc(-n2nnc(-c3nccs3)n2)cc1	-71
Cc1ccnc(NC(=O)Nc2cccc(F)c2)c1	-39
Cc1ccc(-c2nc3ccccc3nc2NN)cc1	-48
Cc1cc(C)c(Nc2cc(S(=O)(=O)O)c(N)c3c2C(=O)c2ccccc2C3=O)c(C)c1	-54
Fc1ccccc1CSc1nc2ccccc2[nH]1	-50
COc1cccc(CNC(=O)CCC2CCCN(C(=O)c3cc4ccccc4o3)C2)c1 (configuration not stated)	-38
COc1ccc(-c2n[nH]c(=S)n2-c2ccc(C)cc2)cc1OC	-75
COc1cccc(NC(=O)c2ccc3snnc3c2)c1	-46
Cc1ccccc1OCC(=O)Nc1ccccc1-c1ccccc1	-39
